# Results published in PubChem BioAssay AID463173 (ICCB-Longwood Screening Facility, Harvard Medical School, 2010).
# The campaign covered roughly 52,000 compounds. About 4,300 (8.3%) were called active. No stated cut-off is given here; in the data, active means survival mostly below about 52% (no sharp cut-off); inactive means mostly above about 56%. What follows is part of a selection rich in actives, with near analogues and random picks from the rest.
# Tested on: DeltatarO mutant
# Assay: S. aureus survival, RN4220 and DeltatarO strains – OD600, teichoic acid synthesis inhibitors, primary screen (AID 463173)
# Conditions: S. aureus RN4220 wild type/DeltatarO growth, OD600, 18 h, stronger effect = lower value, screened at 18.75 µg/mL (by protocol)
row,SMILES,survival
1,CCCCNC(=O)CSc1nc2nc(C)c(Cc3c(F)cccc3Cl)c(C)n2n1,31% (active)
2,Cc1ccc(C)c(N2CCN(CCCNC(=O)c3cnn(-c4ccccc4Cl)c3C3CCN(C(=O)OC(C)(C)C)CC3)CC2)c1,74% (inactive)
3,COc1ccccc1-c1nnc(C2CCN(C(=O)c3ccc(C)cc3)CC2)o1,91% (inactive)
4,C/C=N/NC(=O)c1ccccc1,93% (inactive)
5,COc1ccccc1CNC(=O)C1CCN(S(=O)(=O)c2c(C)noc2/C=C/c2cccs2)CC1,59% (inactive)
6,CCCS(=O)(=O)N1CCC(N2CCN(Cc3ccc(F)cc3)C(=O)C2=O)CC1,83% (inactive)
7,CC1CCN(CC(=O)Nc2ccc3ccccc3c2)CC1,107% (inactive)
8,Cc1ccc2nc(-c3ccc(Cl)c(NC(=O)COc4cccc(C)c4C)c3)oc2c1,48% (active)
9,Cc1nc(-n2nc(C)c(CCC(C)C)c2C)sc1C(=O)Nc1ccc(Br)cc1,50% (inactive)
10,CCN(CC)CCCNC(=O)c1cn(CC)c2ccc(S(=O)(=O)N3CCC(C)CC3)cc2c1=O,105% (inactive)
11,CC(=O)c1c(C)n(-c2ccc(C)cc2)c2ccc(OC(=O)COc3ccccc3)cc12,62% (inactive)
12,CCOC(=O)c1ccc(NS(=O)(=O)c2ccc3c(c2)CCN3C(=O)CC)cc1,79% (inactive)
13,CCc1cc(=O)oc2cc(C)c3c(-c4ccc(F)cc4)coc3c12,33% (active)
14,CCN(C(=O)Cc1c(C(=O)O)[nH]c2ccccc12)c1ccc(OC)cc1,65% (inactive)
15,CCOc1ccc(CCNC(=O)CSCc2nc(-c3cccc(C)c3)oc2C)cc1OCC,82% (inactive)
16,COCCN1Cc2cccc(C(=O)Nc3ccc(C(=O)OC)cc3)c2C1=O,82% (inactive)
17,Cc1ccc2sc(N3CCN(C(=O)CCS(=O)(=O)c4ccc(F)cc4)CC3)nc2c1C,115% (inactive)
18,COc1cccc(NC(=O)c2cc3c(-c4ccc(Cl)cc4)nn(C)c3s2)c1,84% (inactive)
19,O=C(CSc1ncc2c(n1)-c1ccccc1N(Cc1ccc(F)cc1)S2(=O)=O)c1ccc(Cl)cc1,89% (inactive)
20,CC(CNC(=O)CCc1cn(Cc2ccccc2Cl)c2ccccc12)c1ccccc1 (centres undefined),66% (inactive)
21,CCCc1cc(N2CCN(c3cc(Cl)ccc3C)CC2)n2cnnc2n1,30% (active)
22,CC(=O)Nc1ccc(-n2c(CCC(=O)O)ccc2-c2ccc(C)cc2)cc1,56% (inactive)

row,SMILES,survival
1,CC(=O)Nc1ccc(NC(=O)Cn2c(=O)ccc3cc(S(=O)(=O)N4CCC(C)CC4)ccc32)cc1,84% (inactive)
2,Cc1nn(C(C)(C)C)c(OC(=O)c2c(F)cccc2F)c1Sc1ccccc1,127% (inactive)
3,O=C(NCc1ccccc1Cl)c1ccc(CSCc2cccc(F)c2)o1,17% (active)
4,CCc1ccc(CNC(=O)CCCN2C(=O)CCn3nc(-c4cccn4C)cc32)cc1,72% (inactive)
5,COc1ccc(-c2noc(CN(C(=O)c3ccccc3Cl)C(C)C)n2)cc1,62% (inactive)
6,Cc1cc(Cl)nc(-c2ccccc2)n1,91% (inactive)
7,O=C(COc1ccccc1Cl)Nc1ccc(Cl)c(-c2nc3ccccc3o2)c1,51% (inactive)
8,CCn1cc2nc(SCc3cccc(F)c3)n(CCc3ccccc3)c(=O)c2n1,71% (inactive)
9,CC(C)CCn1c(=O)c2sccc2n2c(CCCC(=O)NC(C)c3ccccc3)nnc12 (centres undefined),88% (inactive)
10,O=C(NCc1ccco1)Nc1ccccc1,94% (inactive)
11,CCOC(=O)c1cc2c(=O)n3ccccc3nc2n(CC2CCCO2)c1=NC(=O)c1cc(C)cc(C)c1 (centres undefined),44% (active)
12,CCC(=O)N1CCN(C(=O)CC)C1c1ccccc1,93% (inactive)
13,Cn1c(=O)oc2cc(S(=O)(=O)NC(Cc3ccccc3)C(=O)NCc3ccccc3Cl)ccc21 (centres undefined),110% (inactive)
14,Cc1c(NC(=O)c2cc(-c3ccc(O)cc3)on2)c(=O)n(-c2ccccc2)n1C,169% (inactive)
15,CC(C)OCCCn1c(SCC(N)=O)nc2c(sc3ccccc32)c1=O,92% (inactive)
16,CCc1ccc(/C=C(/C#N)c2nc(-c3ccc(C)cc3)cs2)cc1,8% (active)
17,COC(=O)c1ccc(NC(=O)CCc2c(C)nc3c(c(C)nn3C(C)(C)C)c2C)cc1,59% (inactive)
18,CCOC(=O)N1CCN(C(=O)c2ccc3c(c2)N(Cc2ccccc2F)C(=O)c2ccccc2S3(=O)=O)CC1,72% (inactive)
19,CCCCCCNC(=O)CCc1c(C)nc2nc(-c3cc(OC)cc(OC)c3)nn2c1C,57% (inactive)
20,Cc1ccc(NCc2ccccc2-c2nnc(-c3ccccc3Cl)o2)c(C)c1,83% (inactive)
21,CN(C)S(=O)(=O)n1cc(/C=C(\NC(=O)c2ccccc2)C(=O)NCCCn2ccnc2)c2ccccc21,104% (inactive)
22,Cc1nc2cc(-c3cccc(F)c3)nn2c(C)c1CCC(=O)Nc1ccccc1C(N)=O,61% (inactive)

row,SMILES,survival
1,COCCCNc1c2c(nc3ccccc13)CCC2,125% (inactive)
2,CCOc1ccc(NC(=O)Cn2cc(C(=O)c3ccc(C)c(C)c3)c(=O)c3cc4c(cc32)OCCO4)cc1,62% (inactive)
3,CCN(CC)CCCNc1nc(C)nc2c1nnn2Cc1ccccc1,94% (inactive)
4,CC(=O)Nc1ccccc1-c1nc2ccccc2n(CC(=O)Nc2ccc(C)c(Cl)c2)c1=O,101% (inactive)
5,COc1ccc(CCNC(=O)CSc2n[nH]c(-c3ccccc3Cl)n2)cc1OC,101% (inactive)
6,CCOC(=O)c1c(C)oc2nc(C)nc(NCC3CCN(Cc4ccc(F)cc4)CC3)c12,102% (inactive)
7,O=C(NCCCN1CCN(c2ccccc2F)CC1)c1cc2c(s1)-c1ccccc1OC2,11% (active)
8,COC(=O)c1ccccc1NC(=O)c1cnc(Nc2ccc(OC)cc2)c2ccccc12,61% (inactive)
9,CCOc1ccc(NC(=O)CSc2nc3nc(C)c(Cc4ccccc4)c(C)n3n2)cc1,89% (inactive)
10,CN(C)c1ccc(CNC(=O)c2ccc(Cn3c(=O)c4cccn4c4cccnc43)cc2)cc1,60% (inactive)
11,COc1cc(NC(=O)CCCSc2nc(-c3ccco3)cc(C(F)(F)F)n2)cc(OC)c1OC,38% (active)
12,O=C(Nc1ccc(NC(=O)c2cc3ccccc3o2)cc1)c1ccccc1,86% (inactive)
13,Cc1ccc(N2C(=O)N(CC(=O)C(C)(C)C)c3ccccc3S2(=O)=O)cc1C,91% (inactive)
14,CCOc1ccccc1N(CC)C(=O)c1cc2ccc3cccnc3c2[nH]1,102% (inactive)
15,Cc1ccc(-c2nc3nc(C)cc(Nc4ccccc4O)n3n2)cc1,75% (inactive)
16,CCc1nc2ccccc2n1CCCCOc1ccc(Cl)cc1,-3% (active)
17,CC(=O)Nc1nonc1-c1nnc(SCC(=O)Nc2cccc(F)c2)n1-c1ccccc1,19% (active)
18,CCOc1ccc(C(=O)Nc2c(C)nc(Nc3ccccc3)nc2Nc2ccccc2)cc1OCC,49% (active)
19,CCOC(=O)c1c(S(=O)(=O)N2CCCC(C(=O)Nc3cccc(C#N)c3)C2)c(C)n(C)c1C (centres undefined),67% (inactive)
20,O=C(c1ccc(CS(=O)(=O)c2c(Cl)cccc2Cl)o1)N1CCN(c2ccccc2)CC1,107% (inactive)
